Assay results published in PubChem BioAssay (NCATS).
Inconclusive results are not listed. Calls of active or inactive are those of the source. Calls follow the shape of the dose curve; as a rule, active = well fitted curve in the direction sought with a large enough effect in the signal ratio, with a control signal flat (not every such curve was filed as active); inconclusive = small, poorly fitted or top-dose-only effect, or effect the other way, or a change in a side signal; inactive = no such curve, though single readings can be large or run the other way; the % refers to the signal ratio.

molecular target: Tyrosine-protein phosphatase non-receptor type substrate 1 (Homo sapiens) + Leukocyte surface antigen CD47 (Homo sapiens) (UniProt P78324+Q08722); assay: CD47-SIRPalpha protein protein interaction - LANCE assay qHTS validation (AID 1347057); details: Recombinant CD47-His / biotin-SIRPalpha, TR-FRET ratio; series mostly up to 38.3 µM; activity change, negative = inhibition: at the top concentration; also: 0% is about no effect
Source text: SIRPalpha is a myeloid cell expressed immunomodulatory receptor that binds the tumor expressed immune checkpoint CD47. Therapeutic disruption of this interaction leads to immune-mediated tumor rejection. This assay was used to quantitate CD47-SIRPalpha binding biochemically and evaluate chemical libraries for novel CD47-SIRPalpha inhibitors. To recapitulate the biological interaction of CD47 and SIRPalpha, we designed expression constructs to produce their recombinant, soluble, extracellular interaction domains. CD47 was produced with an N-terminal 6His tag. SIRPalpha was produced with an N-terminal Avi-Tag for site-specific biotin incorporation. The CD47-SIRPalpha interaction was measured by TR-FRET using affinity tag linked reagents (anti-6His-Eu donor and streptavidin-APC acceptor). SIRPalpha without biotin incorporation was used as a positive control inhibitor.
PROTOCOL TABLE (as described by Miller, T. et al. 2019)
SEQUENCE No. (e.g., 1, 2, 3, etc.); […] (e.g., Cells, Incubation, Reagent, etc.); VALUE and DESCRIPTION.
1a. Reagent. 3 uL CD47-His (12.5 nM) and Anti-His Eu Donor reagent (3 nM) added to respective wells in Assay buffer; white/solid bottom high base, med bind 1536-well plates (Greiner 789075)
1b. Reagent. 2 uL Assay buffer negative control for background fluorescence
2. Reagent. 23 nL library compounds (7-pt, 1:4 intraplate titration series) or DMSO control transferred by Pin Tool
3. Centrifuge. Centrifuge plate for 30 s at 1000 RPM
4. Incubation.#Incubate reagents at room temperature for 30 min, protected from light
5. Reagent. 2 uL SIRPalpha-biotin (100 nM) in Assay buffer
6. Incubation.#Incubate reagents at room temperature for 30 min, protected from light
7. Reagent. 1 uL SAV-APC (26 nM) acceptor reagent added to respective wells
8. Centrifuge. Centrifuge plate for 30 s at 1000 RPM
9. Incubation. Incubate reagents at room temperature for 30 min, protected from light
10. Detector. Measure Top TR-FRET on EnVision (Eu/APC filter set); calculate ratio Ch1/Ch2
1. Assay buffer composition.#Phosphate buffered saline (PBS; 10 mM Phosphate, 137 mM NaCl, and 2.7 mM KCl; pH 7.4), 0.05% IGEPAL CA-630
2. 23nL of […] library compounds (7 plates) or DMSO vehicle control transferred to 9 Greiner white/solid bottom high base, TC plates in 7 interplate 1:5 titrations (see Yasgar, A. et al. 2008) with Pintool. Two of the 9 plates are DMSO-only in compound field at beginning and end of compound library-treated plates.
10. Detector settings#Mirror = LANCE/DELFIA Dual Enh; Ex. Filter = UV2[TRF] 320; Em. Filter = APC 665; 2nd Em. Filter = Europium 615; Measurement h = 6.5; Ex. light (%) = 100; Delay = 60 us; Window t = 100 us; No. Seq. windows = 1; Time between flashes = 2000us; No. of flashes = 100; No. of flashes for 2nd detector = 100; Calculation: "Ratio Ch1/Ch2"

Sequence of Tyrosine-protein phosphatase non-receptor type substrate 1 (Homo sapiens) + Leukocyte surface antigen CD47 (Homo sapiens) (P78324 whole entry, looked up): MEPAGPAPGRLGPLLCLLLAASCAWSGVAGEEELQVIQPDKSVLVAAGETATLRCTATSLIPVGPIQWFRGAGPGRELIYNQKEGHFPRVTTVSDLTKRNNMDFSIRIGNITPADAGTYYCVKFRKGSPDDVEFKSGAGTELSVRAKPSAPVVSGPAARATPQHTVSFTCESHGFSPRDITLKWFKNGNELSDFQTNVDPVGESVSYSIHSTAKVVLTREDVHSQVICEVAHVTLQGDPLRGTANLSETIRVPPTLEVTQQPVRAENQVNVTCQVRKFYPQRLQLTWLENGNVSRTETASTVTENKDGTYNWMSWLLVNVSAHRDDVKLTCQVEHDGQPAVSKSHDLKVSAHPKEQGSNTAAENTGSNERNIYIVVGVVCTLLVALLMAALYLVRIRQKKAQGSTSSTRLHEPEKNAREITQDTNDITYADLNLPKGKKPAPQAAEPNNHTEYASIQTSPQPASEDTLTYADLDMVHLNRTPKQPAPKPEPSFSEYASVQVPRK
Sequence of Tyrosine-protein phosphatase non-receptor type substrate 1 (Homo sapiens) + Leukocyte surface antigen CD47 (Homo sapiens) (Q08722 whole entry, looked up): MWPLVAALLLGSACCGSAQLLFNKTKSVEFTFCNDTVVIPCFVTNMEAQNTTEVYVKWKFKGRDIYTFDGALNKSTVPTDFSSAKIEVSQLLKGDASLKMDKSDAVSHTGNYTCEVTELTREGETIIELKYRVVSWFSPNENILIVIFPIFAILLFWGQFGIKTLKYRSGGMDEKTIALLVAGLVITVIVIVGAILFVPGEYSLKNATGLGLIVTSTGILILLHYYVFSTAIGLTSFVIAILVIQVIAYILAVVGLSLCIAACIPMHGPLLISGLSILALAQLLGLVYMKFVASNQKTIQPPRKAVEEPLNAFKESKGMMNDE

Compound | activity change, negative = inhibition
CCN(CC)CCNC(=O)c1ccc(NC(C)=O)cc1 | -3.32% (inactive)
FC(F)(F)c1ccccc1-n1ccnc1 | 1.19% (inactive)
CCO/C([O-])=N/c1c[n+](N2CCOCC2)no1 | 2.39% (inactive)
CCCN1C[C@H](CSC)C[C@@H]2c3cccc4[nH]cc(c34)C[C@H]21 | 0.695% (inactive)
CN1C[C@H](C(=O)N[C@]2(C)O[C@@]3(O)[C@@H]4CCCN4C(=O)[C@H](Cc4ccccc4)N3C2=O)C[C@@H]2c3cccc4[nH]cc(c34)C[C@H]21 | -0.265% (inactive)
O=C(O)CN(CCOCCOCCN(CC(=O)O)CC(=O)O)CC(=O)O | 1.91% (inactive)
NC(N)=NC(=O)Cc1c(Cl)cccc1Cl | 0.44% (inactive)
Cc1ccc(=O)n(-c2ccccc2)c1 | 0.896% (inactive)
CC(=O)Nc1nnc(S(N)(=O)=O)s1 | 2.53% (inactive)
NCCCNCCSP(=O)(O)O | -0.165% (inactive)
CCCC(C(=O)OCCN(CC)CC)(c1ccccc1)c1ccccc1 | 1.47% (inactive)
CCOC(=O)C1=C(C)NC(C)=C(C(=O)OC)C1c1cccc(Cl)c1Cl (stereo not given) | 0.603% (inactive)
CCCCCCCC/C=C\CCCCCCCC(=O)NCc1ccc(O)c(OC)c1 | 1.24% (inactive)
COC(=O)[C@H]1[C@H]2C[C@@H]3c4[nH]c5cc(OC)ccc5c4CCN3C[C@H]2C[C@@H](OC(=O)c2cc(OC)c(OC)c(OC)c2)[C@@H]1OC | -0.467% (inactive)
NC(=O)c1ncn([C@@H]2O[C@H](CO)[C@@H](O)[C@H]2O)c1O | 0.875% (inactive)
CN(C)CC/C=C1\c2ccccc2COc2ccccc21 | 2.58% (inactive)
CC(C)(Oc1ccc(CCNC(=O)c2ccc(Cl)cc2)cc1)C(=O)O | 1.98% (inactive)
COc1ccc(CN(CCN(C)C)c2ccccn2)cc1 | 1.19% (inactive)
NC(N)=N/N=C/c1c(Cl)cccc1Cl | 1.07% (inactive)
O=C(O)CN(CCN(CC(=O)O)CC(=O)O)CCN(CC(=O)O)CC(=O)O | 1.17% (inactive)

Compound | activity change, negative = inhibition
CSc1ccc(C(=O)c2[nH]c(=O)[nH]c2C)cc1 | 0.412% (inactive)
CC[N+](C)(C)c1cccc(O)c1 | -1.24% (inactive)
COc1cc(C(=O)OCCCN2CCCN(CCCOC(=O)c3cc(OC)c(OC)c(OC)c3)CC2)cc(OC)c1OC | -2.01% (inactive)
CN(C)C/C=C(/c1ccc(Br)cc1)c1cccnc1 | 0.531% (inactive)
Cc1ccc(Cl)c(Nc2ccccc2C(=O)O)c1Cl | 0.522% (inactive)
COc1cc(Cc2cnc(N)nc2N)cc(OC)c1OC | 0.132% (inactive)
COC(=O)C1=C(C)NC(C)=C(C(=O)OCCN(C)Cc2ccccc2)C1c1cccc([N+](=O)[O-])c1 (stereo not given) | 2.3% (inactive)
C[C@H](CS)C(=O)N1CCC[C@H]1C(=O)O | 0.484% (inactive)
Cc1nc2ccccn2c(=O)c1CCN1CCC(C(=O)c2ccc(F)cc2)CC1 | 0.927% (inactive)
CCCN(CCC)C(=O)C(CCC(=O)O)NC(=O)c1ccccc1 (stereo not given) | 0.659% (inactive)
CNC1(C)C2CCC(C2)C1(C)C (stereo not given) | 1.55% (inactive)
CCCCCN(CCCCC)C(=O)C(CCC(=O)O)NC(=O)c1ccc(Cl)c(Cl)c1 (stereo not given) | -0.317% (inactive)
Nc1c2c(nc3ccccc13)CCCC2O (stereo not given) | 1.51% (inactive)
CN(C(=O)CCCOc1ccc2[nH]c(=O)ccc2c1)C1CCCCC1 | -0.44% (inactive)
C[C@]12CC[C@@H]3c4ccc(O)cc4C[C@@H](CCCCCCCCCS(=O)CCCC(F)(F)C(F)(F)F)[C@H]3[C@@H]1CC[C@@H]2O (stereo not given in full) | 0.409% (inactive)
C=CCc1ccccc1OCC(O)CNC(C)C (stereo not given) | -4.7% (inactive)
CCN(CC)CC(=O)Nc1c(C)cccc1C | 2.54% (inactive)
O=C(CCNNC(=O)c1ccncc1)NCc1ccccc1 | 0.704% (inactive)
NC(Cc1ccc(Cl)cc1)C(=O)O (stereo not given) | 2.46% (inactive)
CC(C)COCC(CN(Cc1ccccc1)c1ccccc1)N1CCCC1 (stereo not given) | 0.466% (inactive)
